High-throughput results: PubChem, Sanford-Burnham Center for Chemical Genomics
CYP2C9 inh: blockers of cytochrome P450 2C9 activity – biochemical, luminescence, ADME assay, primary screen; inhibition, % at 5 µM; CYP2C9 Supersomes, luciferin-H conversion; AID 777, 2007; P11712; actives 20% (n = 96,000);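 active = blocking of liver enzyme CYP2C9 beyond about 50% at 5 µM, limit read from the data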
CYP2C19 act: human CYP2C19 activators, primary screen, biochemical, luminescence; Cytochrome P450 2C19 (Homo sapiens), P33261; recombinant CYP2C19, luciferin-H EGE luminescence; stronger effect = higher value; 0 = fully inhibited enzyme, 1 = untreated enzyme; activation factor at 5 µM; 96,000 tested, under 10 active; AID 1025, 2008;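 active = activation factor of at least 2 at 5 µM in the primary screen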;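 also: 0 = wells with 2.5 mM tranylcypromine and 1 = vehicle-only wells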
Target sequence (P33261 whole entry, looked up): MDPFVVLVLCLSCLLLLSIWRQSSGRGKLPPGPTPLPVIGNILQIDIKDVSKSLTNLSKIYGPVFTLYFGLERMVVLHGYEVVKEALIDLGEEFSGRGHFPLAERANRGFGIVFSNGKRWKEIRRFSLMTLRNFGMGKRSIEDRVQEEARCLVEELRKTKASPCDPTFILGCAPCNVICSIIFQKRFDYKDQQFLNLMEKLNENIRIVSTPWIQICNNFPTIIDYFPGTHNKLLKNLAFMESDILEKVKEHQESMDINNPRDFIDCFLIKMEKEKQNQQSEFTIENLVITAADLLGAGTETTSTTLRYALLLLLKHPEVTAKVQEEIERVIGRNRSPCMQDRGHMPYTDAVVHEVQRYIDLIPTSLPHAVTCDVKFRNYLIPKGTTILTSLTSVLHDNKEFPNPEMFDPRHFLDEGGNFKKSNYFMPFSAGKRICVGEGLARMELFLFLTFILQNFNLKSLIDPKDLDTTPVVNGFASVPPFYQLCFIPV
Mac1 fbg enh: enhancers of CD11b/CD18 adhesion to fibrinogen, primary screen, K562 cells, luminescence; ATPlite luminescence; Integrin beta-2 (Homo sapiens) + Integrin alpha-M (Homo sapiens), P05107+P11215; AID 1499, 2009; actives 0.07% (n = 93,000); activation, % at 10 µM;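 active = 10 µM primary screen giving 50% or more activity, confirmed by 40% or more on retest at that dose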
Mac1 fbg inh: inhibitors of CD11b/CD18 adhesion to fibrinogen, primary screen, K562 cells, luminescence; Integrin beta-2 (Homo sapiens) + Integrin alpha-M (Homo sapiens), P05107+P11215; ATPlite luminescence; Mn2+ added to activate the integrin; inhibition, % at 10 µM; actives 0.54% (n = 93,000);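 active = primary inhibition of 50% or more at 10 µM, then 40% or more on retest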
CYP2C19 inh: blockers of cytochrome P450 2C19 activity – biochemical, luminescence, ADME assay, primary screen; inhibition, % at 5 µM; CYP2C19 Supersomes, luciferin-H EGE luminescence, 30 min; actives 21% (n = 96,000);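 active = CYP2C19 inhibition above a set limit at 5 µM in the primary screen, cut at about 50% in these data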;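 also: plate controls were negative control wells for no effect and 2.5 mM tranylcypromine positive control for full effect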
CYP2C9 act: human CYP2C9 activators, primary screen, biochemical, luminescence | recombinant CYP2C9, luciferin-H conversion; stronger effect = higher value; factor 1 = untreated enzyme, 0 = blocked | activation factor at 5 µM | actives 1.4% (n = 96,000) | AID 1024, 2008;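 active = activation factor of 2 or more for CYP2C9 at a 5 µM dose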;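 also: 0 = sulfaphenazole-blocked wells and 1 = vehicle-only wells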
* marks the source's active call; other numbers are inactive results; x = no result shown. A selection: hits, their analogues and other compounds. The true share with any hit is near 28%.

SMILES	CYP2C9 inh	CYP2C19 act	Mac1 fbg enh	Mac1 fbg inh	CYP2C19 inh	CYP2C9 act
Cc1ccc(NC2=NCC(=O)N2Cc2ccc3c(c2)OCO3)cc1	86*	0.1	5	2	88*	0.1
COc1ccccc1C(=O)OCc1c(F)cccc1Cl	-237	0.3	x	x	73*	3.4*
Cc1nc(-c2ccccc2)sc1C(=O)CSc1ccccc1	80*	1	8	5	4	0.2
Cn1cnc(S(=O)(=O)N2CCc3ccccc32)c1	-25	1	-2	-9	-4	1.3
Cc1cc(C)nc(SCC(=O)OCC(=O)Nc2nc3ccccc3s2)n1	x	x	2	6	x	x
N#CNC1=NCN(Cc2ccccc2)CN1	-12	1.1	-3	22	-8	1.1
COc1ccc2oc(-c3ccccc3)c(C(=O)N3CCOCC3)c2c1	10	0.8	-5	5	15	0.9
Cc1cccc(-c2nc3ccccc3c3nncn23)c1	16	0.5	1	-6	54*	0.8
CCOC(=O)c1cc(=O)n(Cc2ccccc2C)c2ccccc12	34	0.5	1	-18	50	0.7
Cc1noc(C)c1CSCC(=O)OCc1nc2ccccc2c(=O)n1CC#N	65*	0.5	-4	-15	48	0.3
Cc1cccc(S(=O)(=O)c2c(N)n(/N=C/c3cccnc3)c3nc4ccccc4nc23)c1	36	1.1	3	7	-8	0.6
CCCCOc1ccc(C(=O)N2CCC(C)CC2)cc1	54*	0.3	2	-21	70*	0.5
O=C(NCCOC(=O)c1ccncc1)c1ccccc1	92*	0.3	3	-8	71*	0.1
Oc1ccc(N2CCN(C(c3ccncc3)c3nnnn3C3CCCC3)CC2)cc1 (stereo not drawn)	48	0.5	5	0	52*	0.5
NC(=O)C1CCCN(C(=S)Nc2cccc3ccccc23)C1 (stereo not drawn)	x	x	0	2	x	x
O=C(NCCCCc1ccccc1)C12CN(Cc3ccccc3)CC1C(c1ccc([N+](=O)[O-])cc1)=NO2 (stereo not drawn)	58*	0.2	-2	2	78*	0.4
COc1ccc(C(=O)NCC(=O)OC2CCCCC2=O)cc1 (stereo not drawn)	0	0.2	-3	-9	81*	1
CC(C)C(=O)Nc1c(-c2cccs2)c(=O)c2ccccc2n1C	-14	1	-10	11	-1	1.1
COc1ccc(CCNC(=O)c2cc(-c3cc(C)ccc3O)n[nH]2)cc1OC	80*	0.6	2	-9	36	0.2
CCOc1cc2c(C#N)c(N3CCNCC3)nc(N)c2c(N)n1	49	0.8	3	11	23	0.5
CCOC(=O)c1c(NC(=O)Cc2cccs2)sc(C(=O)NC2CCCCC2)c1C	71*	0.7	x	x	33	0.3
COc1c(OC(C)=O)ccc(/C=C/c2ccc3ccccc3n2)c1[N+](=O)[O-]	27	0.1	-7	88	89*	0.7
O=C(NCc1ccc(Cl)cc1Cl)C1CCN(S(=O)(=O)c2ccc3c(c2)OCCCO3)CC1	x	x	2	17	x	x
O=C(CCCOc1ccccc1)Nc1nccs1	51*	0.1	-2	2	86*	0.5
COc1nc(N/N=C/c2cc3c(cc2Br)OCO3)nc(N2CCOCC2)n1	77*	0.7	-6	-6	35	0.2
SMILES	CYP2C9 inh	CYP2C19 act	Mac1 fbg enh	Mac1 fbg inh	CYP2C19 inh	CYP2C9 act
COc1ccccc1NC(=O)C1C2C=CC(O2)C1C(=O)O (stereo not drawn)	8	1	4	25	4	0.9
O=C(Nc1ccccc1N1CCOCC1)c1ccccc1[N+](=O)[O-]	6	0.9	x	x	6	0.9
COC(=O)c1cc(Br)c(=O)n(Cc2ccc(OC)c(OC)c2)c1	51*	0.5	1	-18	46	0.5
Cc1cc(NC(=O)c2ccco2)ncc1NC(=O)Cc1ccccc1	10	1	-6	-1	2	0.9
CN(C(=O)c1cnc(N2CCN(c3ncccn3)CC2)c2ccccc12)c1ccc(Cl)cc1	70*	0.1	2	0	88*	0.3
C=CCn1c(CCC(=O)O)ccc1-c1ccccc1	70*	0.6	0	4	39	0.3
Cc1ccc2nc3c(cc(C(=O)NCCCn4ccnc4)n3C)c(=O)n2c1	90*	0.1	0	0	89*	0.1
COc1ccc(NC(=S)N2CCN(Cc3ccco3)CC2)c(OC)c1	x	x	-2	-7	x	x
COCCn1cc(C(=O)c2ccccc2OCC(=O)Nc2cc(C)on2)cc(C#N)c1=O	42	0.7	2	0	32	0.6
Cc1ccc(C2C(C#N)=C(N)Oc3c2oc(CO)cc3=O)o1 (stereo not drawn)	-3	1.1	1	5	-13	1
COc1ccc(CNC(=O)Nc2cccs2)cc1OC	5	0.6	x	x	41	0.9
c1csc(CSc2nc3ccccc3s2)c1	9	0.6	0	-7	45	0.9
Cc1ccc(C(=O)n2c(-c3ccccc3)cnc2SCC(=O)Nc2ccccc2)cc1	x	x	-2	2	x	x
O=C(Nc1ccc(Cl)cc1)OCc1cc(-c2ccccc2Cl)on1	0	0.9	x	x	10	1
Cc1ccccc1-c1cc(C(=O)n2cccn2)c2cc(Cl)ccc2n1	15	0.4	x	x	62*	0.8
c1ccc(C2Nc3ccccc3-c3nc4ccccc4n32)cc1 (stereo not drawn)	71*	0.5	2	12	47	0.3
CSCC[C@H](NC(=O)C1CCN(S(=O)(=O)c2ccc(C)cc2)CC1)C(=O)NCc1ccco1	-1	1.1	0	2	-6	1
Cc1cc(/C=N/n2cnnc2)c(C)n1-c1ccc(OCc2ccccc2F)cc1	19	0.7	x	x	29	0.8
Cn1c(N)c(C(=O)COC(=O)C2=COCCO2)c(=O)n(C)c1=O	20	0.9	-3	-13	10	0.8
Cc1nc2ncnn2c(C)c1Cc1c(Cl)cccc1Cl	30	0.4	-3	-6	62*	0.7
